4 compounds from PubChem BioAssay (EPA / NIEHS) can be followed below.

Test [1] concerns the target Nuclear respiratory factor 1 (Homo sapiens) (UniProt Q16656). The test is described as follows: ATG_NRF1_CIS: Attagene CIS-FACTORIAL HepG2 Assay for human Nuclear Respiratory Factor 1 (NRF1) Orphan Gene (AID 2282987). As to conditions: HepG2 NRF1 cis-element reporter, Attagene multiplex; actives raise or lower the signal. In short, it runs like this:
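HepG2 cells transiently transfected with multiple cis-regulated reporter units, exposed 24 h. Reporter mRNAs measured by RT-PCR, fluorescent labelling, HpaI digestion and capillary electrophoresis; bidirectional fitting against DMSO.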

The nature of test [2]: ATG_NFI_CIS: Attagene CIS-FACTORIAL HepG2 Assay for human Nuclear Factor I (NFI) (AID 2282989). Particulars: HepG2 cis-regulatory reporter, NFI response element transcription; actives raise or lower the signal. A digest of the protocol: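 Reporter transcripts were measured by RT-PCR with fluorescent primer extension and capillary electrophoresis 24 h post-treatment. HepG2 cells carried transiently transfected cis-regulated reporter constructs reporting endogenous factor activity; gain or loss fitted against DMSO baseline.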

Test [3] addresses Myc proto-oncogene protein (Homo sapiens) (UniProt P01106). The test can be described thus: ATG_Myc_CIS: Attagene CIS-FACTORIAL HepG2 Assay for human Myelocytomatosis (Myc) Proto-Oncogene Transcription Factor (AID 2282990). Particulars: HepG2, Attagene cis-reporter transcription factor activity; actives raise or lower the signal. In short, it runs like this: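 Transiently transfected HepG2 cells bearing cis-promoter reporter units for endogenous transcription factors; 24 h exposure. Reporter mRNA measured by RT-PCR, 6-FAM primer extension, HpaI cut and capillary electrophoresis; bidirectional fit relative to DMSO.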

Test [4] is described as follows: ATG_NF_kB_CIS: Attagene CIS-FACTORIAL HepG2 Assay for human Nuclear Factor Kappa B (NF-kB) (AID 2282991). Particulars: HepG2 Attagene cis-factorial NF-kB reporter mRNA; actives raise or lower the signal. A digest of the protocol:
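HepG2 cells transfected with cis-promoter-driven reporter units, so endogenous transcription factor activity is measured. Reporter mRNA quantified 24 h after dosing by RT-PCR and capillary electrophoresis, with bidirectional fitting against DMSO.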

The nature of test [5]: ATG_NRF2_ARE_CIS: Attagene CIS-FACTORIAL HepG2 Assay for human Nuclear Factor Erythroid 2 Related Factor 2 (NFR2) response to Antioxidant Response Elements (ARE) (AID 2282992).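 On AC50: reporter mRNA level measured by RT-PCR and capillary electrophoresis fluorescence.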 Particulars: HepG2 Attagene ARE/NRF2 reporter, transcription factor activity; actives raise or lower the signal. A digest of the protocol:
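Multiplexed reporter mRNA profiling in HepG2 after a 24 h chemical exposure. Curves fitted in both directions relative to DMSO negative control.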

The nature of test [6]: ATG_Oct_MLP_CIS: Attagene CIS-FACTORIAL HepG2 Assay for human Octamer-Binding Transcription Factor (Oct) (AID 2282993). As to conditions: HepG2 Attagene cis-factorial Oct reporter, mRNA; actives raise or lower the signal. A digest of the protocol: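 Readout is reporter transcript level from RT-PCR with fluorescent primer extension and capillary electrophoresis, fitted in both directions against DMSO. Transfected HepG2 reporter units report endogenous factor activity after 24 h dosing.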

Test [7] concerns the target human Retinoic Acid Receptor beta (RARb), RARB (gene 5915) (UniProt P10826). The test is described as follows: ATG_RARb_TRANS: Attagene TRANS-FACTORIAL HepG2 Assay for human Retinoic Acid Receptor beta (AID 2283004; active means hit-call score of the fitted dose curve at least 0.9, where 1 is the maximum). A digest of the protocol:
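Fluorescent capillary-electrophoresis detection of GAL4-UAS reporter mRNA defines the endpoint, with induction over DMSO-treated wells scored as activity. Transiently transfected human hepatoma HepG2 cells expressing exogenous NR–Gal4 proteins are exposed to test chemicals for 24 h.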

Test [8] addresses Retinoic acid receptor alpha (Homo sapiens) (UniProt P10276). The test is described as follows: ATG_RARa_TRANS: Attagene TRANS-FACTORIAL HepG2 Assay for human Retinoic Acid Receptor alpha (RARa) (AID 2283005; active means hit-call score of the fitted dose curve at least 0.9, where 1 is the maximum). A digest of the protocol: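 HepG2 transiently transfected with multiplex GAL4-UAS reporter units including a human RARa–GAL4 chimera; 24 h compound exposure. Reporter mRNA quantified by RT-PCR, 6-FAM labeling and capillary electrophoresis; gain of signal versus DMSO.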

In test [9] the target is Peroxisome proliferator-activated receptor gamma (Homo sapiens) (UniProt P37231). The test can be described thus: ATG_PPARg_TRANS: Attagene TRANS-FACTORIAL HepG2 Assay for human Peroxisome Proliferator-activated Receptor-gamma (PPARg) (AID 2283007; active means hit-call score of the fitted dose curve at least 0.9, where 1 is the maximum). In short, it runs like this: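 HepG2 cells are transiently transfected with GAL4-UAS reporter units driven by chimeric NR-Gal4 fusions and dosed for 24 h. Reporter mRNA is quantified by RT-PCR, 6-FAM labelling, HpaI digestion and capillary electrophoresis. Induction is scored against DMSO.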

Test [10] addresses Nuclear receptor subfamily 1 group I member 2 (Homo sapiens) (UniProt O75469). The test is described as follows: ATG_PXR_TRANS: Attagene TRANS-FACTORIAL HepG2 Assay for human Pregnane X Receptor (PXR) (AID 2283008; active means hit-call score of the fitted dose curve at least 0.9, where 1 is the maximum). A digest of the protocol: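 Measures mRNA induction of a GAL4-UAS-driven reporter in human HepG2 cells transiently expressing PXR fused to Gal4, following 24 h treatment. DMSO served as negative control and baseline.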

Test [11] concerns the target human Retinoic Acid Receptor gamma (RARg), RARG (gene 5916) (UniProt P13631). The test is described as follows: ATG_RARg_TRANS: Attagene TRANS-FACTORIAL HepG2 Assay for human Retinoic Acid Receptor gamma (RARg) (AID 2283009; active means hit-call score of the fitted dose curve at least 0.9, where 1 is the maximum). A digest of the protocol:
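HepG2 cells transiently transfected with multiplexed reporter units expressing chimeric RARg-GAL4 and GAL4-UAS-driven reporters; 24 h compound exposure. Reporter mRNA quantified by RT-PCR with fluorescent labelling and capillary electrophoresis; gain-of-signal fitted relative to DMSO baseline.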

For test [12], the target named is Cellular tumor antigen p53 (Homo sapiens) (UniProt P04637). The test is described as follows: ATG_p53_CIS: Attagene CIS-FACTORIAL HepG2 Assay for human p53 Transcription Factor (AID 2282994). As to conditions: HepG2 p53 cis-element reporter, Attagene mRNA; actives raise or lower the signal. A digest of the protocol:
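Multiplexed reporter mRNA assay in human HepG2 liver cells; cis-regulated units report endogenous factor activity. Values come from bidirectional curve fitting against DMSO negative control after 24 h treatment.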

Test [13] in a line: BSK_3C_TissueFactor: BioMAP Diversity Plus: 3C Assay for Tissue Factor Biomarker Activity (AID 2282997). Particulars: BioMAP 3C HUVEC, tissue factor biomarker readout; actives raise or lower the signal. In short, it runs like this:
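Endothelial monolayers (human umbilical vein, primary) are dosed, incubated 24 h, and assayed for Tissue Factor by ELISA; DMSO serves as negative control for bidirectional fitting.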

The nature of test [14]: BSK_3C_uPAR: BioMAP Diversity Plus: 3C Assay for Urokinase-type plasminogen activator receptor (uPAR) Biomarker Activity (AID 2282998). As to conditions: BioMAP 3C HUVEC, uPAR biomarker ELISA; actives raise or lower the signal. A digest of the protocol:
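Cell-surface uPAR on HUVEC (3C system) read by ELISA at 24 h post-treatment, with DMSO as baseline and fitting in both directions. Parallel cultures stained with SRB to flag overt cytotoxicity.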

Test [15] in a line: BSK_3C_VCAM1: BioMAP Diversity Plus: 3C Assay for Vascular cell adhesion molecule 1 (VCAM1) Biomarker Activity (AID 2282999). Particulars: BioMAP 3C HUVEC, VCAM1 ELISA, cytokine-stimulated; actives raise or lower the signal. In short, it runs like this:
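Human umbilical vein endothelial cells (3C system), biomarker read by ELISA 24 h after dosing; bidirectional fit against DMSO baseline. Cytotoxicity tracked by SRB total-protein staining in parallel cultures at biomarker time.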

Test [16] can be described thus: BSK_4H_Eotaxin3: BioMAP Diversity Plus: 4H Assay for Eotaxin 3 Biomarker Activity (AID 2283000).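 Further: CCL26 protein level quantified by ELISA in parallel with SRB cytotoxicity check.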 Particulars: primary human endothelial cells (HUVEC); actives raise or lower the signal. A digest of the protocol:
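ELISA quantitation of CCL26 (Eotaxin-3) protein from chemically dosed human vascular endothelial cells at 24 h; increases and decreases both scored relative to DMSO-treated baseline.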

Test [17] deals with human Peroxisome Proliferator-activated Receptor alpha (PPARa), PPARA (gene 5465) (UniProt Q07869). The test can be described thus: ATG_PPARa_TRANS: Attagene TRANS-FACTORIAL HepG2 Assay for human Peroxisome Proliferator-activated Receptor alpha (PPARa) (AID 2283001; active means hit-call score of the fitted dose curve at least 0.9, where 1 is the maximum). In short, it runs like this: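 Measures transcriptional activity of an exogenous chimeric PPARa-Gal4 protein in transiently transfected HepG2 cells after 24 h dosing. Reporter mRNA quantified via RT-PCR and capillary electrophoresis; DMSO served as negative control.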

The nature of test [18]: BSK_3C_Proliferation: Cell Proliferation Assessment in the BioMAP Diversity Plus: 3C Assay (AID 2283006).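 Further: potency may reflect either rise or fall in cell number versus DMSO.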 Particulars: primary human endothelial cells (HUVEC). A digest of the protocol:
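Human umbilical vein endothelial cells were grown sub-confluent and exposed to chemical for 48 h, then fixed with 10% TCA and stained with 0.1% sulforhodamine B; absorbance at 560 nm gave relative cell number, fitted bidirectionally against DMSO baseline.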

Read-out in test [19]: Intercellular Adhesion Molecule 1 (ICAM1), ICAM1 (gene 3383)
The test can be described thus: BSK_3C_ICAM1: BioMAP Diversity Plus: 3C Assay for Intercellular Adhesion Molecule 1 (ICAM1) Biomarker Activity (AID 2283003). Particulars: primary human endothelial cells (HUVEC); actives raise or lower the signal. A digest of the protocol: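 Primary human umbilical vein endothelial cells in the BioMAP 3C system were exposed to chemicals for 24 h, then ICAM-1 was quantified by ELISA. Activity was fitted bidirectionally against the DMSO negative control baseline.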

Where “and” joins values, the source holds several entries; their conditions need not be identical. Identical values can stand only once. Results filed as inconclusive are left out. Calls of active or inactive are those of the source. How the source made its calls, unless noted: active means hit-call score of the fitted dose curve at least 0.9, where 1 is the maximum; inactive means score below 0.9.

Chain of Myc proto-oncogene protein (Homo sapiens) (P01106 whole entry, looked up): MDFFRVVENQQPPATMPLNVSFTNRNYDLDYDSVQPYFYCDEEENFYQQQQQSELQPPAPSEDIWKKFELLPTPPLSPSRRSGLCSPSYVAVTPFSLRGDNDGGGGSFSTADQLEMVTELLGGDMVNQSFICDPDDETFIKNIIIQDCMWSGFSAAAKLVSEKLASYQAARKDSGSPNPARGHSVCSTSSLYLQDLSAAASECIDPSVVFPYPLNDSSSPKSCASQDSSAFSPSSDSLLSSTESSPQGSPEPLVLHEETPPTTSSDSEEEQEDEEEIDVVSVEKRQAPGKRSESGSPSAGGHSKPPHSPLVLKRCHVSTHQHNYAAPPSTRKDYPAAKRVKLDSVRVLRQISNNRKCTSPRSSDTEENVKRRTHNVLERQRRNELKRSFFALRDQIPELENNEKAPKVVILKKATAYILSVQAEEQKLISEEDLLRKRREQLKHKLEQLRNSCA
Chain of Nuclear respiratory factor 1 (Homo sapiens) (Q16656 whole entry, looked up): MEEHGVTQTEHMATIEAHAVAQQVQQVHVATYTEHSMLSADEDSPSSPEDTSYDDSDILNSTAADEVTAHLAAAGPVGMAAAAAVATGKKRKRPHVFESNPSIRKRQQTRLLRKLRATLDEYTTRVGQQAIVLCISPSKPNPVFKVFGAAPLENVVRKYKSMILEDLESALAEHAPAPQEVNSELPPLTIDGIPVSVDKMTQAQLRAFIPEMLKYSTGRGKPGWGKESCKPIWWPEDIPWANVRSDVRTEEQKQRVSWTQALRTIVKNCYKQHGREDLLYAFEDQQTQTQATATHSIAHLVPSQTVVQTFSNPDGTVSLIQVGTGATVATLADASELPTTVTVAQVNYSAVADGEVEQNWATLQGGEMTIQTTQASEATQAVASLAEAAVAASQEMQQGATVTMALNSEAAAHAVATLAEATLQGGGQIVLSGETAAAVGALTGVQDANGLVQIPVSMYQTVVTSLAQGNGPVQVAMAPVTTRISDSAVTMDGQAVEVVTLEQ
Chain of human Retinoic Acid Receptor beta (RARb), RARB (gene 5915) (P10826 whole entry, looked up, the tested form may be a part): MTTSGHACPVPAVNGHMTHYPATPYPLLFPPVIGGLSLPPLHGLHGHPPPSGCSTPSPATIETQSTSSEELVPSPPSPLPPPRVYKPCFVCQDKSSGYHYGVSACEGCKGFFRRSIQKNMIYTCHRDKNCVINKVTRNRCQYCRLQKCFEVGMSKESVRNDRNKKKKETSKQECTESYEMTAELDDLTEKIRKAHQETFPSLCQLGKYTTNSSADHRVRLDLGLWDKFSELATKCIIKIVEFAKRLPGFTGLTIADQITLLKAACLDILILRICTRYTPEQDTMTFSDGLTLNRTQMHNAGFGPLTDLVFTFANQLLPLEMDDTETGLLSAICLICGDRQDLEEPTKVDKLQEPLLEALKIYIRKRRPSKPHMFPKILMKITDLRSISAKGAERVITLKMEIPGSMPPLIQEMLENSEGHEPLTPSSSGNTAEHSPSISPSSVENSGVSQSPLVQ
Chain of human Peroxisome Proliferator-activated Receptor alpha (PPARa), PPARA (gene 5465) (Q07869 whole entry, looked up, the tested form may be a part): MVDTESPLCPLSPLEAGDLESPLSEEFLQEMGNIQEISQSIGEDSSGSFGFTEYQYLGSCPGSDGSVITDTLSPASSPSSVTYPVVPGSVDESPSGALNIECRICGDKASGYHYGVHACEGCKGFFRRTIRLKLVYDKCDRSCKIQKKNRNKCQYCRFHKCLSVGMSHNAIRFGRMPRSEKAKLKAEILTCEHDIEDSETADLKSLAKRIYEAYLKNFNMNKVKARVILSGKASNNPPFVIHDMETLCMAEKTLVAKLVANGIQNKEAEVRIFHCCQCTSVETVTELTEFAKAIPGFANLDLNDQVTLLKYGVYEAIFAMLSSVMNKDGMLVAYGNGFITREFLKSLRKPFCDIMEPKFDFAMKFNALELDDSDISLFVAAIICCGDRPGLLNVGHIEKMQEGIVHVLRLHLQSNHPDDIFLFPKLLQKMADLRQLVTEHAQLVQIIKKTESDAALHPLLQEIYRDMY
Chain of Retinoic acid receptor alpha (Homo sapiens) (P10276 whole entry, looked up, the tested form may be a part): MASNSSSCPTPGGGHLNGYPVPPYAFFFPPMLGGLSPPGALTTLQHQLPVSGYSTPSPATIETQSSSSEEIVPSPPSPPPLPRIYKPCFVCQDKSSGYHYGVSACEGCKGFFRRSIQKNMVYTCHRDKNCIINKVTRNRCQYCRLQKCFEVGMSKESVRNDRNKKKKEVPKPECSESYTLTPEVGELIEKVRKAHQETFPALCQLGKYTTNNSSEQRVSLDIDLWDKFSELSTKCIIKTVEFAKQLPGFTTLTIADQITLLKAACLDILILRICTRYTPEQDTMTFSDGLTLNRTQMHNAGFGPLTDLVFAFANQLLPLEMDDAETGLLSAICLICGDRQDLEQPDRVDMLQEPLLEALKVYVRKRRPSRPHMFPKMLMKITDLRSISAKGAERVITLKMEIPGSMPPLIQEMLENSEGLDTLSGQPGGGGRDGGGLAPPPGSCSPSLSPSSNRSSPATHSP
Chain of Peroxisome proliferator-activated receptor gamma (Homo sapiens) (P37231 whole entry, looked up, the tested form may be a part): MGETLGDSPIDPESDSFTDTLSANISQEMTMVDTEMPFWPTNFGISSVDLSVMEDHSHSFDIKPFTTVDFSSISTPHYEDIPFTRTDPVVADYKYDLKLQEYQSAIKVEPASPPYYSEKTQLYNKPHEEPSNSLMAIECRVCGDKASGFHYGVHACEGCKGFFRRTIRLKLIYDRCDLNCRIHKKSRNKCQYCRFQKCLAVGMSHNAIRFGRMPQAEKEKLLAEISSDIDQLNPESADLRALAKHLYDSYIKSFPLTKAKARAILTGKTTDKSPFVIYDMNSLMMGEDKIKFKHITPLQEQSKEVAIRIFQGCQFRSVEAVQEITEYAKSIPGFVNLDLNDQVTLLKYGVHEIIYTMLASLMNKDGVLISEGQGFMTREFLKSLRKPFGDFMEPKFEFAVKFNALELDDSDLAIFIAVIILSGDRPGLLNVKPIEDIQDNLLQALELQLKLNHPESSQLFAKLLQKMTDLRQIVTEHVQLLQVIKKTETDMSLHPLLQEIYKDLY
Chain of Cellular tumor antigen p53 (Homo sapiens) (P04637 whole entry, looked up): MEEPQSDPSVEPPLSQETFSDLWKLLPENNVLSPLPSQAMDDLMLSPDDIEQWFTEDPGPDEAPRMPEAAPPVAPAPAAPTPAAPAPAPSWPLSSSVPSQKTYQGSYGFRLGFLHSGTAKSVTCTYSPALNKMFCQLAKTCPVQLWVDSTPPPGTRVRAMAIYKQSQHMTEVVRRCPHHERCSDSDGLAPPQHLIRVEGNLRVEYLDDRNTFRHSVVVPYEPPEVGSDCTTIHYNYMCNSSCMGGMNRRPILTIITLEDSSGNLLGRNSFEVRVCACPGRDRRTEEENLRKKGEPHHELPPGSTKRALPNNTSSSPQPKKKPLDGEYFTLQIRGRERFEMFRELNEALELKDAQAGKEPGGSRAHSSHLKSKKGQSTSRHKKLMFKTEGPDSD
Chain of Nuclear receptor subfamily 1 group I member 2 (Homo sapiens) (O75469 whole entry, looked up, the tested form may be a part): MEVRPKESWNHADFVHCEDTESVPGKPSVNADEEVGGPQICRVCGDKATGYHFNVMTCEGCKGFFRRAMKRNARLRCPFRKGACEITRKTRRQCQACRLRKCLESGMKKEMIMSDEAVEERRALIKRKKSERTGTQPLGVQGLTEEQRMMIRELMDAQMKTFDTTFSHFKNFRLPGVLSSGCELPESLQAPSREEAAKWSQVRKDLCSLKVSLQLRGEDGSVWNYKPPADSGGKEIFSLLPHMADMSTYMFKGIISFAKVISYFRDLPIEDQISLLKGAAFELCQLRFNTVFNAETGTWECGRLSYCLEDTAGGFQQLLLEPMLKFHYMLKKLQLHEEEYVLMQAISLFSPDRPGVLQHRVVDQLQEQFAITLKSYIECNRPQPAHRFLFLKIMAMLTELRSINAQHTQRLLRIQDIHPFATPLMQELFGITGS
Chain of human Retinoic Acid Receptor gamma (RARg), RARG (gene 5916) (P13631 whole entry, looked up, the tested form may be a part): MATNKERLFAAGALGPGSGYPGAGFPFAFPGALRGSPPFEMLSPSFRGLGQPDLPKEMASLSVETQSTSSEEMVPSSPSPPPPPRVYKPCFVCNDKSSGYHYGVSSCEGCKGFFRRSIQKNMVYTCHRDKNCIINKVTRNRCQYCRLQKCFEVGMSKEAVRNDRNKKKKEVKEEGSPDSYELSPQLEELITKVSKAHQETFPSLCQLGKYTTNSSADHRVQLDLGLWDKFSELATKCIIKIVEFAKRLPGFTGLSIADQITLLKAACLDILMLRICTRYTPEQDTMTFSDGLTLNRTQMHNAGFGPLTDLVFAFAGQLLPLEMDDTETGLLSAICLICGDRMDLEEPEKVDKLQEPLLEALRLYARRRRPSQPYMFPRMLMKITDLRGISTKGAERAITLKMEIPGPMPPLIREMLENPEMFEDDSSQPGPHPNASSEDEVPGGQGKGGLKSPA

Regarding `CC(C)OC(=O)c1ccccc1C(=O)OC(C)C`, the compound was called inactive in test [1], in test [2], in [3], in test [4], in test [5] and in test [6]. For the same compound, the compound was classed as inactive in test [7], in test [8] and in test [11]. The AC50 was 100 µM (active) in test [9] and 5.74 µM (active) in test [10].
Take `OCC(F)(F)C(F)(F)C(F)(F)C(F)(F)C(F)(F)C(F)(F)F`: the outcome in test [1], in test [2], in test [3], in [4], in test [13] and in [14] was inactive. Besides, the result in [15], in test [16], in test [17], in [8] and in test [10] was inactive. The AC50 was 225 µM (active) in test [5]; 257 µM (active) in test [12]; 52.3 µM (active) and 30 µM (active) in test [18].
On to `CO[Si](OC)(c1ccccc1)c1ccccc1`, for which the result in test [1], in test [2], in test [3], in test [4], in [5] and in test [6] was inactive. Besides, the compound was called inactive in [12], in [16], in [17], in [19], in test [7] and in test [8]. Besides, the compound was called inactive in test [9] and in [11]. The AC50 in test [14] is 34.8 µM (active); in test [15] it was 36.7 µM (active); in test [18] it was 37 µM (active); in test [10] it was 15.4 µM (active).
Consider `FC(F)(I)C(F)(F)C(F)(F)C(F)(F)I`, for which the call in test [1], in test [2], in test [3], in test [4], in test [6] and in test [12] was inactive. Further, the compound was called inactive in [17], in test [7] and in test [10]. The AC50 in test [5] was 33.4 µM (active); in test [13] it was 44.1 µM (active) and 42 µM (active) and 56.5 µM (active); in [14], 51.2 µM (active) and 53.9 µM (active) and 47.1 µM (active); in test [15], 49.9 µM (active) and 48.3 µM (active) and 57.1 µM (active); in [19], 39.6 µM (active) and 45.6 µM (active) and 52.7 µM (active); in test [18], 49.8 µM (active) and 52.8 µM (active) and 49.4 µM (active). Besides, the AC50 in test [9] was 48.6 µM (active).

One may read the AC50 as the concentration giving half of the maximal activity seen.
